Where “and” joins values, the source holds several entries; their conditions need not be identical. Equal entries are not always repeated. About 79,000 compounds went through this panel and 15% of them were active in at least one assay; those are over-represented in the sample as a whole. Calls of active or inactive are those of the source. No stated cut-off is given here; in the data, active means growth inhibition above about 70%; inactive means the rest.
What was measured:
[1] = NCI Yeast Anticancer Drug Screen. Data for the rad50 strain (AID 155);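 further: 0% = growth of vehicle-only cultures of the same strain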; conditions: S. cerevisiae rad50 strain growth inhibition, hits give high values; at 50.0 µM unless noted
Summary of the method: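 Vehicle-treated cultures provide the reference for the growth inhibition reported for compound-exposed, repair-deficient yeast.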

[2] = NCI Yeast Anticancer Drug Screen. Data for the mec2-1 strain (AID 157); conditions: S. cerevisiae mec2-1 strain, hits give high values; at 50.0 µM unless noted
Summary of the method: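 Mutant yeast (mec2-1) grown with compound; growth inhibition relative to vehicle control reported.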

[3] = NCI Yeast Anticancer Drug Screen. Data for the sgs1 mgt1 strain (AID 161);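 further: 0% = growth of cultures given vehicle only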; conditions: S. cerevisiae sgs1 mgt1 strain, hits give high values; at 50.0 µM unless noted
Summary of the method: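 This yeast growth screen uses a strain with defined DNA-repair lesions; compound-treated growth is compared with vehicle-treated growth.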

[4] = NCI Yeast Anticancer Drug Screen. Data for the cln2 rad14 strain (AID 165);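 further: 0% = growth equal to vehicle treated cultures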; conditions: S. cerevisiae cln2 rad14 strain, hits give high values; at 50.0 µM unless noted
Summary of the method: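 Readout is yeast growth inhibition versus vehicle-treated controls, using a strain with cln2 and rad14 alterations exposed to compound.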

[5] = NCI Yeast Anticancer Drug Screen. Data for the bub3 strain (AID 167); conditions: S. cerevisiae bub3 mutant strain, hits give high values; at 50.0 µM unless noted
Summary of the method: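 Mutant yeast screening strain plus compound; vehicle-treated cultures serve as the 0% inhibition reference.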

[6] = NCI Yeast Anticancer Drug Screen. Data for the mlh1 rad18 strain (AID 175); conditions: S. cerevisiae mlh1 rad18 strain growth inhibition, hits give high values; at 50.0 µM unless noted
Summary of the method: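 Genetically defined yeast (DNA repair-deficient) exposed to compounds; growth inhibition determined relative to vehicle.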

Measured: growth inhibition

CCCCN(CCCC)C(=O)C(=O)C(C(=O)c1ccc(OC)cc1)c1ccc(OC)cc1 (stereo unspecified)
inactive: [1] -8.95% | [2] -1.5% | [3] -11.8% | [4] -10.3% | [5] 14.1% | [6] -3.95%

O=C1OC2(CCCCC2)OC1c1ccccc1 (stereo unspecified)
inactive: [1] 23.4% | [2] 4.2% | [3] 11.9% | [4] 10.5% | [5] 16.2% | [6] 33.5%

CCCCCCCCCCCCOC(=O)NC1c2ccccc2Oc2ccccc21
inactive: [1] 30.4% | [2] 17.6% | [3] 26.6% | [4] 32.5% | [5] 19.6% | [6] 43.4%

CC(CCO)CCCO (stereo unspecified)
inactive: [1] -22.1% | [2] -11.8% | [3] 7.35% | [4] -13.8% | [5] -26.2% | [6] -26.8%

N/C1=C/C(=O)NC(=O)c2c(c3ccccc3oc2=O)C1
inactive: [1] -5.7% | [2] 0.9% | [3] 8.5% | [4] 5% | [5] 7.3% | [6] -29.6%

CN1CNC(=O)NC1
inactive: [1] -37% and 10.6% | [2] -25.8% and -10.5% | [3] -12.3% and 9.8% | [4] 4.05% and 8.2% | [5] -23.1% and -11.1% | [6] -16.1% and 23.9%

CC1(C)N=C(C(N)=O)c2ncn(Cc3ccccc3)c2N1
inactive: [1] -29% | [2] -32.6% | [3] -23.6% | [4] 18.4% | [5] -8.1% | [6] -6.9%

NC(N)=NS(=O)(=O)c1ccc(N=NC2=C(O)C(c3ccccc3)N(c3ccccc3)C2=O)cc1 (stereo unspecified)
inactive: [1] 6.35% | [2] 22.1% | [3] 35.5% | [4] 0.3% | [5] 0.45% | [6] 33%

CC(=O)c1cc(Cc2cc(C)cc(C)c2O)c(O)c(Cc2cc(C)cc(C)c2O)c1
inactive: [1] 18.9% | [2] 11.6% | [3] 28.9% | [4] 33.7% | [5] 17.4% | [6] 4.05%

NC(=O)c1ccc[n+]([O-])c1
inactive: [1] 15.1% | [2] -0.5% | [3] 6.35% | [4] 6.6% | [5] 2.65% | [6] -1.75%

CCSC(SCC)=C1C(=O)N(c2ccccc2)N=C1C
inactive: [1] -6.75% | [2] -18.8% | [3] -4.1% | [4] 16.2% | [5] 8.6% | [6] 2.85%

CC(C)(C)OC(=O)NCC(=O)OC/C=C/c1ccccc1
inactive: [1] -2.7% | [2] 1.3% | [3] 6.65% | [4] -8.15% | [5] -3.6% | [6] 6.1%

COc1ccc2oc3c(OC)c(OC)c(OC)cc3c(=O)c2c1
inactive: [1] -11.3% | [2] -21.6% | [3] -4.95% | [4] 6% | [5] 12.6% | [6] -15.8%

O=C(O)CCCCCCCC(=O)O
inactive: [1] 15.4% | [2] -0.45% | [3] 16.9% | [4] -3.05% | [5] 5.5% | [6] 27.2%

CCOC(=O)CC/C=N/Nc1ccc([N+](=O)[O-])cc1[N+](=O)[O-]
inactive: [1] 20.6% | [2] -14% | [3] 6.7% | [4] -45.5% | [5] 6.55% | [6] 0%

CCOC(=O)C(CCc1ccccc1)C(C)=O (stereo unspecified)
inactive: [1] -0.75% | [2] -7.95% | [3] -0.25% | [4] 40.5% | [5] 2.45% | [6] -11.8%

O=C1NCCN1/N=C/c1ccc([N+](=O)[O-])o1
inactive: [1] 26.4% | [2] 9.35% | [3] 37.5% | [4] -29.9% | [5] 14.4% | [6] 25.9%

COc1cc2c3cc1Oc1cc(ccc1O)C[C@@H]1c4c(cc(OC)c(O)c4Oc4ccc(cc4)C[C@@H]3[N+](C)(C)CC2)CC[N+]1(C)C
inactive: [1] -23.2% | [2] -43.1% | [3] -40.4% | [4] 68.6% | [5] -35.6% | [6] 6.7%

CCC(=N\NC(=S)NCCN(C)C)/C(C)=N/NC(=S)NCCN(C)C
inactive: [1] 57% | [2] 13.2% | [3] 52.2% | [4] 4.95% | [5] 16.5% | [6] 54.9%

CC1C(c2ccccc2)OCCN1C(=S)Nc1ccccc1 (stereo unspecified)
inactive: [1] 34.9% | [2] 34.2% | [3] 45.6% | [4] -16.6% | [5] 35.2% | [6] 25.4%

CCOC(=O)C(N)CSC(=O)NC (stereo unspecified)
inactive: [1] 24.9% | [2] -3.4% | [3] 16% | [4] 3.2% | [5] 20.9% | [6] -49.5%

CCN(CC)CCOC(=O)c1ccc(NC(=O)OCCOCCOC(=O)Nc2ccc(C(=O)OCCN(CC)CC)cc2)cc1
inactive: [1] -1.8% | [2] -4.3% | [3] 9.25% | [4] -1.1% | [5] -3.1% | [6] 14.7%

CC1(C)COC1(c1ccccc1)c1cccnc1 (stereo unspecified)
inactive: [1] -45.1% | [2] -11.4% | [3] -14.1% | [4] -39.2% | [5] 8.15% | [6] -16.8%

O=S(=O)(O)c1ccc(N=Nc2ccc(O)cc2)cc1
inactive: [1] -15.8% and 28.8% | [2] -27.9% and -10.4% | [3] -10.1% | [4] -53.9% | [5] 3.7% | [6] -17.4% and 8.65%

CCN(C(=O)c1ccc(C(=O)N(CC)c2cccc(C)c2)cc1)c1cccc(C)c1
inactive: [1] -24.4% | [2] -3.55% | [3] -9.85% | [4] 8.05% | [5] 6.15% | [6] -1.7%

Cc1ncc(CO)c(/C=N\OCc2cccc(Cl)c2)c1O
inactive: [1] 31.1% | [2] 16.3% | [3] -1.5% | [4] -1.95% | [5] 17.1% | [6] 9.2%

CC(=O)c1sc2[n+](c1C)C(=O)/C(=C\c1ccccc1Cl)S2
inactive: [1] 15.7% | [2] -17.6% | [3] -1% | [4] 10.2% | [5] -7.75% | [6] -3%

CCCCCCCCCCCC[N+](C)(C)C(C)Cc1ccccc1 (stereo unspecified)
active: [1] 99.3% | [2] 99.5% | [3] 89.8% | [4] 99.4% | [5] 99.2% | [6] 99.3%

COc1cc([C@@H]2c3cc4c(cc3[C@H](OC3OC5COC(c6ccco6)OC5C(O)C3O)C3COC(=O)[C@@H]32)OCO4)cc(OC)c1OC (stereo partly specified)
inactive: [1] 7.25% | [2] 18.8% | [3] 7.6% | [4] 17.9% | [5] 0.2% | [6] -42%

CCCCCC[N+](C)(C)C
inactive: [1] 28% | [2] -16.3% | [3] 2.7% | [4] 6.75% | [5] 31.3% | [6] 16.2%

O=C(Nc1nccs1)c1ccccc1F
inactive: [1] 3.8% | [2] -0.9% | [3] -12.2% | [4] -53.3% | [5] -8.45% | [6] -3.15%

S=c1nc2ccccn2c(=S)n1-c1ccccn1
inactive: [1] 33.6% | [2] 23.9% | [3] 27.4% | [4] 0.5% | [5] 24.5% | [6] 57.9%

C1C2OC2CC2OC12 (stereo unspecified)
inactive: [1] -13.4% | [2] -9.35% | [3] -1.2% | [4] 55.8% | [5] -1.05% | [6] -4.25%

COc1ccc(-c2oc(=O)c3ccccc3c2-c2ccccc2)cc1
inactive: [1] 7.25% | [2] 4.65% | [3] 5.35% | [4] 9.4% | [5] 2.6% | [6] 6.4%

CCS(=O)(=O)/C=C/c1cccs1
inactive: [1] -9.1% | [2] -7.95% | [3] -8.65% | [4] -47.6% | [5] 4.8% | [6] -17.6%

N#Cc1c(O)c(N=Nc2ccc(Cl)cc2)c(=O)n2c1[nH]c1ccccc12
inactive: [1] 11.6% | [2] 14.2% | [3] 21.2% | [4] 28.9% | [5] 10.5% | [6] 18.7%
